From the supplement of paper PMC11732987, “Enantioselective OTUD7B fragment discovery through chemoproteomics screening and high-throughput optimisation” (Communications Chemistry, 2025)

How the values were obtained:
Assay in all cases: log2 ratio of Biotin-Ahx-Ub-VS probe labelling (fragment/DMSO); higher = less target engagement (more negative = stronger competition), active = hit call of the paper (q ≤ 0.05, log2 ratio ≤ -1)
Details in all cases: compound concentration: 200 uM; treatment time: 3 h
USP42 = molecular target: T1, USP42 (UniProt Q9H9J4)
T1 sequence (whole entry): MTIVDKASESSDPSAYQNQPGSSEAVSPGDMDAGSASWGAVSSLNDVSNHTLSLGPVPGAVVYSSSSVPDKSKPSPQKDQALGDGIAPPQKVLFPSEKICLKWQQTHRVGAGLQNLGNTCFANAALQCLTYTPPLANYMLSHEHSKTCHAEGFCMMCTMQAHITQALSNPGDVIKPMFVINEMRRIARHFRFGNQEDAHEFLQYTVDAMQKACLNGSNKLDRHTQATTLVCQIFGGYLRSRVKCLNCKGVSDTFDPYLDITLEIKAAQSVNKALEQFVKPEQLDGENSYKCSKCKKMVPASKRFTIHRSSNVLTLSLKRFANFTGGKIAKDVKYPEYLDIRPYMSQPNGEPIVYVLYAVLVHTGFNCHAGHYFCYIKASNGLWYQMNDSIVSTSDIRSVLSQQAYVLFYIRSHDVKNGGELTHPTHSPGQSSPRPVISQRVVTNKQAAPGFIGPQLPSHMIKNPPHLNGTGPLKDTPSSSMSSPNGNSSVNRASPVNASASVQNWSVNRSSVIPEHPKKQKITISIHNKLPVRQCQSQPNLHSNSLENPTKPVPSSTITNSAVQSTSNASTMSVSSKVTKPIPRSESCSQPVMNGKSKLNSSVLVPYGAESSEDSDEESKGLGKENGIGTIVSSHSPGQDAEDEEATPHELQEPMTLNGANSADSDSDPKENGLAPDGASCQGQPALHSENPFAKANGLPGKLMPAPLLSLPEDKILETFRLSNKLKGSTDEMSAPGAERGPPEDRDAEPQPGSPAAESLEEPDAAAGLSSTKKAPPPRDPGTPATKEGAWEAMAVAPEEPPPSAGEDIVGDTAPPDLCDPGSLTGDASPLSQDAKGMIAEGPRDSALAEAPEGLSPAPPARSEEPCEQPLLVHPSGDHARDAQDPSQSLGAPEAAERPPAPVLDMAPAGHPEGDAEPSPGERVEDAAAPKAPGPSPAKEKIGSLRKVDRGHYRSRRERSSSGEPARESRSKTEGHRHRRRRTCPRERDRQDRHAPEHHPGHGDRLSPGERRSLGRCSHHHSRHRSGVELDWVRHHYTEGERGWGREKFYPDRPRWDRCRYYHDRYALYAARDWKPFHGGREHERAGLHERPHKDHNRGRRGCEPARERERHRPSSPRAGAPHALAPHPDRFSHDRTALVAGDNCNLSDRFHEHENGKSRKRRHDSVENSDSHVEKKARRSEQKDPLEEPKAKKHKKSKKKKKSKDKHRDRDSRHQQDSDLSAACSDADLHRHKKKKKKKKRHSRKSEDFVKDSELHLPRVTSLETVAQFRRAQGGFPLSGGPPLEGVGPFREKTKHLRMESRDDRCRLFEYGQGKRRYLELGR
In short: (§1)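 The table lists average log2 ratios of fragment over vehicle, from an unpaired t-test on global-median-normalised Spectronaut label-free quantities. Proteins with ≥2 unique peptides were used. Samples were HEK293T lysate (495 µg) treated in triplicate with fragment at 200 µM or vehicle for 3 h, then with Biotin-Ahx-Ub-VS (0.5 µM final) for 1 h, with labelled DUBs NeutrAvidin-enriched and run by diaPASEF LC-MS/MS.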

USP46 = USP46 (UniProt P62068)
Sequence of USP46 (P62068 whole entry): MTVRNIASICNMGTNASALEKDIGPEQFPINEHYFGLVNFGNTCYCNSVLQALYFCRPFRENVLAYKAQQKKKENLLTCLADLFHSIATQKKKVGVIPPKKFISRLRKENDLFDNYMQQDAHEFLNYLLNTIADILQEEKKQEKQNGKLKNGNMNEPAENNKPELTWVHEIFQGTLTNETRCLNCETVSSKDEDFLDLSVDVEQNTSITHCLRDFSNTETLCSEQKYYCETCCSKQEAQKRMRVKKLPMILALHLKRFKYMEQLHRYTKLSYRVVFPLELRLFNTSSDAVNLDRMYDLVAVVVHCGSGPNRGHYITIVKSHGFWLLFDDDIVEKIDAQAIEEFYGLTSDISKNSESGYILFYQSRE
In short: as §1

USP47 = molecular target: T2, USP47 (UniProt Q96K76)
T2 sequence (whole entry): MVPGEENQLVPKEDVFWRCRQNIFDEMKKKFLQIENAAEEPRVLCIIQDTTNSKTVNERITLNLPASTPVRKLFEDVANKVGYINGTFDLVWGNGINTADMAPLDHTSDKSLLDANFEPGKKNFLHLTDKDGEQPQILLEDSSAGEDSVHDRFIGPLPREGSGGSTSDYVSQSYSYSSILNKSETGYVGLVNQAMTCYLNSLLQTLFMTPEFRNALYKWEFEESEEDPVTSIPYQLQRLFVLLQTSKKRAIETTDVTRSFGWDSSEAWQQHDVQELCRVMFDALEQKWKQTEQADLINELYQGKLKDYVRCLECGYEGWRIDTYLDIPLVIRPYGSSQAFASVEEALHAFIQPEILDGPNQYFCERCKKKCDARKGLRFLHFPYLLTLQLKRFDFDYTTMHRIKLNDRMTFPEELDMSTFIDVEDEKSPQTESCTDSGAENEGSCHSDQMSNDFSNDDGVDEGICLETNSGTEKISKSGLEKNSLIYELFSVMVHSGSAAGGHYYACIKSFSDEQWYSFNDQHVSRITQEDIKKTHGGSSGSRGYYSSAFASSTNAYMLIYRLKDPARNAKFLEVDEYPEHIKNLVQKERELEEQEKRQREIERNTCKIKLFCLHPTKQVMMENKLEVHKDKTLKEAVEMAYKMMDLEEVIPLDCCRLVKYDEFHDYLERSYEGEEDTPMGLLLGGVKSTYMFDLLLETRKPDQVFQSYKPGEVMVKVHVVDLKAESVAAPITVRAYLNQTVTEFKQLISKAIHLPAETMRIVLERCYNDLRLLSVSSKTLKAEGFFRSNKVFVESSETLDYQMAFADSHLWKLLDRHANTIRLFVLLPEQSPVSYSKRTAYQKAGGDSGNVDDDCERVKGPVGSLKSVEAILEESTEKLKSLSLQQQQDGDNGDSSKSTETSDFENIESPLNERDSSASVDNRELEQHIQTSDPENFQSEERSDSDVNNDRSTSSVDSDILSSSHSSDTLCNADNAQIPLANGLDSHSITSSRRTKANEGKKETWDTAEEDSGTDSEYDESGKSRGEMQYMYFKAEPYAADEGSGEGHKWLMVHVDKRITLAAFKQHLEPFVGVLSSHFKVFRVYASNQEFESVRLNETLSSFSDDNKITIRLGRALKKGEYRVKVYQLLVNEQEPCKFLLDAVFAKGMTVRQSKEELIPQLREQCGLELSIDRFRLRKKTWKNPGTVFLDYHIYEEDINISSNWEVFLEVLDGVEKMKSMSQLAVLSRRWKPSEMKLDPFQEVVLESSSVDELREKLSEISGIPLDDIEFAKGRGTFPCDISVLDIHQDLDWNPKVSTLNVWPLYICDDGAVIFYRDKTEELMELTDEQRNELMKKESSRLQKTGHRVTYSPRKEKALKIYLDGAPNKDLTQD
In short: as §1

USP48 = molecular target: T3, USP48 (UniProt Q86UV5)
T3 sequence (whole entry): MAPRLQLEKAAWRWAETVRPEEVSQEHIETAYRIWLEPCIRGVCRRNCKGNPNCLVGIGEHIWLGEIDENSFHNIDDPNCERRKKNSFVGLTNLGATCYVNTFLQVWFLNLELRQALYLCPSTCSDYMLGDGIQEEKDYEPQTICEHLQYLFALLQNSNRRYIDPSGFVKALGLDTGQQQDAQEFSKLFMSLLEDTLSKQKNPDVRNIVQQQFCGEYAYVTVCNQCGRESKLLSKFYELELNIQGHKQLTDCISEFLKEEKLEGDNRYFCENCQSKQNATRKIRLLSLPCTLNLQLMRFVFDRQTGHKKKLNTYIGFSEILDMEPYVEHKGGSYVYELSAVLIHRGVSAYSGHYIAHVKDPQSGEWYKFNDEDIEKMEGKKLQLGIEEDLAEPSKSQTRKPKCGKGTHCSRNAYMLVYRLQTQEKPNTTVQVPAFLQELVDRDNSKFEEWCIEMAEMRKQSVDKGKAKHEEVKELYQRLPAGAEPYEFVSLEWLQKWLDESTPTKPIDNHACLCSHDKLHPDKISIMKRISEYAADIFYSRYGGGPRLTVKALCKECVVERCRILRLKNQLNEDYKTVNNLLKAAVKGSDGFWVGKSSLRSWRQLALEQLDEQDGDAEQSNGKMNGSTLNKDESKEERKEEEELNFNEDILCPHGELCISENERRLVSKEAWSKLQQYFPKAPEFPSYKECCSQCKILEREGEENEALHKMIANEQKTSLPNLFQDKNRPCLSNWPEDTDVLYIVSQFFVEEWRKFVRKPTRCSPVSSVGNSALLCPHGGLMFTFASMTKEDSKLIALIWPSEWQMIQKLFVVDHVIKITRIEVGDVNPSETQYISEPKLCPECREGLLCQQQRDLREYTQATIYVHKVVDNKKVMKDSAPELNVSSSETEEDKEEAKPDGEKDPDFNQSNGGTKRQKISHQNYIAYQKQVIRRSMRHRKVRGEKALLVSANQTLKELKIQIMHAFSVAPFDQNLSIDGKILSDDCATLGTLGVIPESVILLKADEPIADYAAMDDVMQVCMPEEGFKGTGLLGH
In short: as §1

USP5 = molecular target: T4, USP5 (UniProt P45974)
T4 sequence (whole entry): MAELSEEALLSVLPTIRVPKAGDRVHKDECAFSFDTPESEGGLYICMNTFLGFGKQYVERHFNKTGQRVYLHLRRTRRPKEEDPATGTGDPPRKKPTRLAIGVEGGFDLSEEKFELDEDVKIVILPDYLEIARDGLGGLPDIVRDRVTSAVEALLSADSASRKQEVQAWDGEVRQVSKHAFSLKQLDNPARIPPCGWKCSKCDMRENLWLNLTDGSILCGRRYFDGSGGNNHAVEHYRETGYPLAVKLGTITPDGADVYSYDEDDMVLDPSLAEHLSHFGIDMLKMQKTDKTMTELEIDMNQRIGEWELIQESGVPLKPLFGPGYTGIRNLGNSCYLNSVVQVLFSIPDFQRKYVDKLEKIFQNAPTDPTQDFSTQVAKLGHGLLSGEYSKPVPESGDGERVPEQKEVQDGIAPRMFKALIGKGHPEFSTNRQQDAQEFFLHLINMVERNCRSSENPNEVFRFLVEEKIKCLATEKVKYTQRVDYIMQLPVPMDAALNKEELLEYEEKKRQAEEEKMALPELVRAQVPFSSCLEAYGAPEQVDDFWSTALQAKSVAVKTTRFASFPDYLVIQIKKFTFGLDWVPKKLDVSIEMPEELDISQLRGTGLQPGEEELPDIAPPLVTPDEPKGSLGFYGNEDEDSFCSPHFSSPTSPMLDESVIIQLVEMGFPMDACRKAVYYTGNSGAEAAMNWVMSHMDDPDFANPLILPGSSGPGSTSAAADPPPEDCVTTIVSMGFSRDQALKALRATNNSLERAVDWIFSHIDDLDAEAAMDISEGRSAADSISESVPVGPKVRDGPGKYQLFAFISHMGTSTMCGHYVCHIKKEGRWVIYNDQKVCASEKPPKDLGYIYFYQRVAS
In short: as §1

USP54 = USP54 (UniProt Q70EL1)
In short: as §1

USP7 = USP7 (UniProt Q93009)
Sequence of USP7 (Q93009 whole entry, looked up): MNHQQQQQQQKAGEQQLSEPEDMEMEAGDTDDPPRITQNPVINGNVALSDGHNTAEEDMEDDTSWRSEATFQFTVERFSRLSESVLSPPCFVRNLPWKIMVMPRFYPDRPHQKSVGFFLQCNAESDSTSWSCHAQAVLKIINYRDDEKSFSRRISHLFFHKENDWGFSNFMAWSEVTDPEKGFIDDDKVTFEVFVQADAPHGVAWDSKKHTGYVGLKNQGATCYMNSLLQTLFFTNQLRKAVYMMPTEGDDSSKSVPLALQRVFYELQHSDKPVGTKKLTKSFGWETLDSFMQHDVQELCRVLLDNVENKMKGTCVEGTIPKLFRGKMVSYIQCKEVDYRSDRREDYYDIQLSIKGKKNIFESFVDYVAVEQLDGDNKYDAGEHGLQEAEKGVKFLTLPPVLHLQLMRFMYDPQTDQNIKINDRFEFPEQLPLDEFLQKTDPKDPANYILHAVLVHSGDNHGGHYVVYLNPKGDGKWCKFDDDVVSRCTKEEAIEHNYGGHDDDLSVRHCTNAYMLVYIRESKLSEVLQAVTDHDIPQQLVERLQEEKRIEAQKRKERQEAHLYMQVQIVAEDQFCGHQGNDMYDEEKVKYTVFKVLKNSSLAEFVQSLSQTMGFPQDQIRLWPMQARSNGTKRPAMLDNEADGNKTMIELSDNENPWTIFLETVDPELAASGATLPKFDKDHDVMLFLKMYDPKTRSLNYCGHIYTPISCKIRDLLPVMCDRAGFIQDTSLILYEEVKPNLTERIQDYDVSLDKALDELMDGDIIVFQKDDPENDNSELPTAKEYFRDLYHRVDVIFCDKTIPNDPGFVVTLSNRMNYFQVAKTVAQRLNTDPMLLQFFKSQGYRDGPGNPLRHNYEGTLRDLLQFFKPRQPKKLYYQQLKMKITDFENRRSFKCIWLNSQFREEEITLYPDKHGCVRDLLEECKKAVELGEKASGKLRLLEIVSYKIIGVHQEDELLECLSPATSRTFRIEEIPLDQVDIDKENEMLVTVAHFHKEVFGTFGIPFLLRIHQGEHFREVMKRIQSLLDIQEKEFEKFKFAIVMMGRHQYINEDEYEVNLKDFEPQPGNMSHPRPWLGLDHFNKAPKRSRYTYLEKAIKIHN
In short: as §1

USP8 = molecular target: T5, USP8 (UniProt P40818)
T5 sequence (whole entry): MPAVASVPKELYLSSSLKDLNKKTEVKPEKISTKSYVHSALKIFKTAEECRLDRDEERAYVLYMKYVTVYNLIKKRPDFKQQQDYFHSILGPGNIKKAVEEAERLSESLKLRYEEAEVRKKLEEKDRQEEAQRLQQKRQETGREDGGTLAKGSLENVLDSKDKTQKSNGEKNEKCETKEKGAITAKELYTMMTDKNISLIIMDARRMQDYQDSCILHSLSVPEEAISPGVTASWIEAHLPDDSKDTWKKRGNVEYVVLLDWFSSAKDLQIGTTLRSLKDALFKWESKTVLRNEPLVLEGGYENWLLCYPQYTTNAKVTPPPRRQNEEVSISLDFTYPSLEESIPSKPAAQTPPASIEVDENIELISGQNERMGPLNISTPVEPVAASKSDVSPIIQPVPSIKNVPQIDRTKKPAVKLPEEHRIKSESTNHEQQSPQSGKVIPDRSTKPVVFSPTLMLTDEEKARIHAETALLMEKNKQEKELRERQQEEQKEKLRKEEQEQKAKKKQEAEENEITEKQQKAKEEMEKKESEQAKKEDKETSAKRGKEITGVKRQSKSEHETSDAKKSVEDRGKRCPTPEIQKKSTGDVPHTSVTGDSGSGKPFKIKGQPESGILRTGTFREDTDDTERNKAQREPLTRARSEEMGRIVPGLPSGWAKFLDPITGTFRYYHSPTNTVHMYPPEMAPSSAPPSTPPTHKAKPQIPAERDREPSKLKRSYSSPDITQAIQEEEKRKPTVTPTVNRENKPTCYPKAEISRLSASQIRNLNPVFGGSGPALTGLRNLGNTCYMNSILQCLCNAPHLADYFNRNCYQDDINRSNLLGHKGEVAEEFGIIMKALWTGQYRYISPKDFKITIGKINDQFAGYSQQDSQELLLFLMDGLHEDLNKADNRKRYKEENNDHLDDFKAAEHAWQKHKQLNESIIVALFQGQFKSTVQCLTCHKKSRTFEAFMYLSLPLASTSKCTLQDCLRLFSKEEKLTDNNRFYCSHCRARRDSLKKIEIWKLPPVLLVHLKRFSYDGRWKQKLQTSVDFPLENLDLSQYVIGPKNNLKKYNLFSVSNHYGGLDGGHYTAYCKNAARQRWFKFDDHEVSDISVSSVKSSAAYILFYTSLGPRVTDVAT
In short: as §1

USP9X = USP9X (UniProt Q93008)
Sequence of USP9X (Q93008 whole entry): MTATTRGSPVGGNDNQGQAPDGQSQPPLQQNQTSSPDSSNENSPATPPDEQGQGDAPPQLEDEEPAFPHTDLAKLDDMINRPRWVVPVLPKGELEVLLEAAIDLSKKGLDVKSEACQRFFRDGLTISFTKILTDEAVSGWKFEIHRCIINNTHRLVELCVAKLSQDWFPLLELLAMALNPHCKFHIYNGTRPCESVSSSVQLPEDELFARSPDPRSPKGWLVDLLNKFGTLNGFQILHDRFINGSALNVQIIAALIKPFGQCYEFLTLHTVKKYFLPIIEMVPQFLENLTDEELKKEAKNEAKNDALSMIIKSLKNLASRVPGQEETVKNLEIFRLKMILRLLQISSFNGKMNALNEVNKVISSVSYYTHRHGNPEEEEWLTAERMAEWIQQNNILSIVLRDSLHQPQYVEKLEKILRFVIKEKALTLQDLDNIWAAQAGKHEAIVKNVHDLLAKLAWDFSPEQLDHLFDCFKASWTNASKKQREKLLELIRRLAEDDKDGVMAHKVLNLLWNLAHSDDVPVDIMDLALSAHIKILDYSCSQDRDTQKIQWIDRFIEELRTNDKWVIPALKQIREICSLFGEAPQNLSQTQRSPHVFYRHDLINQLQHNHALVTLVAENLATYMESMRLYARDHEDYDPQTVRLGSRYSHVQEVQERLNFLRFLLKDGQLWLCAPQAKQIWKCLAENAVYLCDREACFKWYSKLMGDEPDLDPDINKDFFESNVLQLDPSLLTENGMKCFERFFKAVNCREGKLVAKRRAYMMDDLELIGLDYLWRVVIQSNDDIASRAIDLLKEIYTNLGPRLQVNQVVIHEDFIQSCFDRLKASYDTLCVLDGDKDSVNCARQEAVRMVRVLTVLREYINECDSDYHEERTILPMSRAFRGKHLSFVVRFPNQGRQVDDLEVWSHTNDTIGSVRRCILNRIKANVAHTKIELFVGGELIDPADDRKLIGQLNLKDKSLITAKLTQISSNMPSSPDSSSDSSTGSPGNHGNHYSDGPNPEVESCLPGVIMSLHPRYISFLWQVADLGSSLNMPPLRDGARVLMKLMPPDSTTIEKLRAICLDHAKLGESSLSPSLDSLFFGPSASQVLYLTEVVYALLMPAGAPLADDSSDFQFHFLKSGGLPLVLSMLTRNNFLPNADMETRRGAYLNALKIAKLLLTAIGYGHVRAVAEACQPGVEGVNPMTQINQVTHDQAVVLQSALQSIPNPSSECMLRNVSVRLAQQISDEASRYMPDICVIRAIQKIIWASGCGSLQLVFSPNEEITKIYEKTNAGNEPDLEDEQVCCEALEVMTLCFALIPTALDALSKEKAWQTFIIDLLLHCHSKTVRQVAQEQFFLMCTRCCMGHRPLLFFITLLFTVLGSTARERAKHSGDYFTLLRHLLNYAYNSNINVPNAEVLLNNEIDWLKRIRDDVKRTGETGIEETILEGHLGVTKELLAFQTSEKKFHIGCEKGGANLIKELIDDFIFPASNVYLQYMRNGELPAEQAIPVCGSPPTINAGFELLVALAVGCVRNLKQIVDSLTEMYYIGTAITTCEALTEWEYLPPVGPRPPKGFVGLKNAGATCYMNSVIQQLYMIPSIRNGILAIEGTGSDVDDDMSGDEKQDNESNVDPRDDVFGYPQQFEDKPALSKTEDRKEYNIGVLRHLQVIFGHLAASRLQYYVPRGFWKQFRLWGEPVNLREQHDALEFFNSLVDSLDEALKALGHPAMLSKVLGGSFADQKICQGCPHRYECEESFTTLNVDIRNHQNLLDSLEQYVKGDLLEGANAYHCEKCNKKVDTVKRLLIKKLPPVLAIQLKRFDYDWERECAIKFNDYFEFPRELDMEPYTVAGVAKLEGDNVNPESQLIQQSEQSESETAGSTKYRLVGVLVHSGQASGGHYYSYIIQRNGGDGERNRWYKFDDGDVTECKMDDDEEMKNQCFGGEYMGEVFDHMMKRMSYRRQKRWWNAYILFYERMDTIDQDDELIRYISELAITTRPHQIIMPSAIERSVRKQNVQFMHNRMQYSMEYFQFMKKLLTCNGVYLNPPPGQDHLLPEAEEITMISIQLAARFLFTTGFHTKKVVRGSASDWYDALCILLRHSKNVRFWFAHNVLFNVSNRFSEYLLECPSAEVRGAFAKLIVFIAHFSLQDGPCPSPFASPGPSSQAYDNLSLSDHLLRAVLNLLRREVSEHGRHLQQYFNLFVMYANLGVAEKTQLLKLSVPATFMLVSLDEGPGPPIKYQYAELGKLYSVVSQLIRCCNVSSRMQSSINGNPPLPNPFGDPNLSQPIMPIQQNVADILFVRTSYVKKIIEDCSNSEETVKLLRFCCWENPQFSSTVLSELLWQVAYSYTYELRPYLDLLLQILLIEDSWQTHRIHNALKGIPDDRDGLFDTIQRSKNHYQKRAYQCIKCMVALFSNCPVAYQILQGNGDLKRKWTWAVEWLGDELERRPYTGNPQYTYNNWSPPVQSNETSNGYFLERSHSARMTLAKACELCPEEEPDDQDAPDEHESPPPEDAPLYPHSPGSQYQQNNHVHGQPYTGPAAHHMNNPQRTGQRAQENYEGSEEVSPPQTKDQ
In short: as §1

UniProt O00487 = molecular target: UniProt O00487
Sequence of UniProt O00487 (O00487 whole entry): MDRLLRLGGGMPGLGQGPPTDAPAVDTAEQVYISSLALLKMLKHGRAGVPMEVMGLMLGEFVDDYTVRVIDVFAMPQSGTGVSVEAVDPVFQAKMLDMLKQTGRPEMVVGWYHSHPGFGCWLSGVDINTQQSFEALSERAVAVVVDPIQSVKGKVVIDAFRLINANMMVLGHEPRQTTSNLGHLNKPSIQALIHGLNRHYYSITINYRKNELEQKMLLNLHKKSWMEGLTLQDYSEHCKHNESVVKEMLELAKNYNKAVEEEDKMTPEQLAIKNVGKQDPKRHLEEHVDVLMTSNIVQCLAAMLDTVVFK
In short: as §1

Measured: log2 ratio of Biotin-Ahx-Ub-VS probe labelling

C#Cc1cccc(NC(=O)CCl)c1
inactive: USP42 0.466 | USP46 -0.0515 | USP47 -0.468 | USP48 -0.362 | USP5 -0.268 | USP54 -0.249 | USP7 -0.56 | USP8 -0.179 | USP9X -0.146 | UniProt O00487 -0.148
